# Inconclusive results are not listed. Unmarked numbers belong to inactive results. The source made the active and inactive calls. Calls come from the whole dose curve; as a rule, active = well fitted cell-killing curve with a large enough effect; inconclusive = small, poorly fitted or top-dose-only effect; inactive = flat fitted curve, though single readings scatter.
# Test: qHTS of pediatric cancer cell lines to identify multiple opportunities for drug repurposing: Primary screen for BT-37 cells (AID 1347094)
# Conditions: BT-37 viability, CellTiter-Glo luminescence, 48 h; series mostly up to 57.3 µM; activity change, negative = cytotoxic: at the top concentration
# From the text: Drug repurposing or repositioning has been offered as a strategy for drug development in oncology programs. This approach has special potential for childhood cancers and other rare or orphan diseases, where the expected return on new drug development has been a disincentive to pharmaceuticals. […] In this project we exploit the poly-pharmacology of drugs to discover new indications via phenotypic screening of a panel of 19 well-characterized cell lines derived from solid tumors seen in children and adolescents. The goal is to identify approved drugs with previously unrecognized anticancer properties that has the potential to reveal new mechanisms and biological processes involved in carcinogenesis or drug resistance. We employed a titration-based paradigm (quantitative high-throughput screening or qHTS), where all compounds were tested at multiple concentrations for their effect on cell viability. Concentration-response curves (CRCs) were derived directly from the primary screen, and both potency and efficacy values were used to identify compounds with robust bioactivity profiles. We screened the NIH Chemical Genomics Center (NCGC) Pharmaceutical Collection (NPC) and Mechanism Interrogation Plate (MIPE) small molecule collections of approved and investigational compounds against these cell lines; and measured metabolically active cells after 48 hours of compound treatment as a proxy for cell viability. […] Assay Submitter: Nathalia J. Martinez, National Center for Advancing Translational Sciences, National Institutes of Health, Rockville, MD, USA; email: natalia.martinez@nih.gov Shen, M et al. Quantitative high-throughput phenotypic screening of pediatric cancer cell lines identifies multiple opportunities for drug repurposing. Oncotarget 2017 Dec 19;9(4):4758-4772. PMID 29435139.
# The cells were obtained from University of North Carolina (UNC), Pediatric Preclinical Testing Program (PPT), and Coriell Institute (CI). qHTS cell viability assay: Cells were assayed in growth media at a density of 500-1,000 cells/well. Five microliters of cells were dispensed into 1,536-well, white, solid-bottom, TC-treated plates (Greiner Bio One) using a multidrop dispenser and incubated at 37 degrees C, 5% CO2, under a humidified atmosphere for 5 hours. Twenty-three nanoliters of compounds and controls (neutral control DMSO or positive control bortezomib at final concentration of 2.3 µM) were subsequently transferred by Kalypsys pintool. For primary screens, the MIPE collection was tested at 11-point dilutions (final concentrations range from 0.78 nM to 46 µM) and the NPC collection at 8-point dilutions (final concentrations range from 0.59 nM to 46 µM). Compounds tested in follow-up screens were assayed at 11-point dilutions. Cells were incubated for 48 hours, followed by addition of 3 µL of CellTiter-Glo (Promega). After a 15 min incubation at room temperature, samples were analyzed for luminescence intensity using a ViewLux High-throughput CCD imager equipped with clear filters.
# Potency is the fitted concentration of half-maximal effect.
Structure (SMILES),"activity change, negative = cytotoxic",Potency
CO[C@H]1/C=C\O[C@@]2(C)Oc3c(C)c(O)c4c(O)c(c5c(nc6cc(C)ccn65)c4c3C2=O)NC(=O)C(C)=CC=C[C@H](C)[C@H](O)[C@@H](C)[C@@H](O)[C@@H](C)[C@H](OC(C)=O)[C@H]1C,-7.51%,
O=C(NCCCCN1CCOCC1)c1cc2ccccc2o1,7.35%,
CN(C)CCOc1ccc(-c2nc(-c3ccc4c(c3)CCC4=NO)c(-c3ccncc3)[nH]2)cc1,,30.6 µM (active)
Cc1cc2nc3c(=O)[nH]c(=O)nc-3n(CC(O)C(O)C(O)CO)c2cc1C (stereo not given),1.23%,
Cc1cc(NC(=O)Nc2ccc(N(C)C)cc2)c2cc(F)cc(F)c2n1,2.4%,
CCC=CC[C@H]1C(=O)CC[C@@H]1CC(=O)OC,6.84%,
COc1ccc2c(c1)CC[C@H]1[C@@H]2CC[C@]2(C)[C@@H](NCCCCCCN3C(=O)C=CC3=O)CC[C@H]12,-7.62%,
Cc1ccccc1C(C(=O)NC1CCCCC1)N(C(=O)CNc1ccc(C#N)cc1)c1cccc(F)c1 (stereo not given),6.87%,
CN1CCC[C@H]1CCO[C@](C)(c1ccccc1)c1ccc(Cl)cc1,-7.13%,
CCC(=O)NCC[C@@H]1CCc2ccc3c(c21)CCO3,-0.141%,
CCC(=O)N1CCN(c2ccc(-n3c(=O)ccc4cnc5ccc(-c6cnc7ccccc7c6)cc5c43)cc2C(F)(F)F)CC1,,0.0217 µM (active)
N#Cc1c(N(CC(=O)O)CC(=O)O)sc(C(=O)O)c1CC(=O)O,-5.12%,
CN1CCN2c3ncccc3Cc3ccccc3C2C1 (stereo not given),1.88%,
Cc1ccc2c(c1)C(=O)[C@]1(O)CCN(c3ccccc3)C1=N2,1.61%,
CO[C@H]1C=CO[C@@]2(C)Oc3c(C)c(O)c4c(O)c(c(C=NN5CCN(C)CC5)c(O)c4c3C2=O)NC(=O)C(C)=CC=C[C@H](C)[C@H](O)[C@@H](C)[C@@H](O)[C@@H](C)[C@H](OC(C)=O)[C@H]1C,-9.92% [at 11.5 µM],
COc1ccc(C=CC(=O)Nc2ccccc2C(=O)O)cc1OC,-6.03%,
C=C[C@@H]1CN2CCC1C[C@@H]2C(O)c1ccnc2ccc(OC)cc12 (stereo not given in full),-5.03%,
N[C@@H](CC(=O)N1CCn2c(nnc2C(F)(F)F)C1)Cc1cc(F)c(F)cc1F,-2.55%,
CCCCOCCOc1nc(-c2ccc(C(=O)O)c(F)c2)sc1C,-1.82%,
C[C@H]1[C@H](O)O[C@@H]2O[C@@]3(C)CC[C@@H]4[C@H](C)CC[C@@H]1[C@@]24OO3,,3.85 µM (active)

Structure (SMILES),"activity change, negative = cytotoxic",Potency
C[C@]12CCC3=C4CCC(=O)C=C4CC[C@@H]3[C@H]1CC[C@@]2(O)CC#N,8.79%,
CN[C@@H](C)[C@H]1[C@H](O)C[C@@]2(C)[C@@H]3CC[C@H]4C(C)(C)[C@@H](NC)CC[C@@]45C[C@@]35CC[C@]12C,-1.22%,
CCCCCOC(=O)Nc1nc(=O)n([C@@H]2O[C@H](C)[C@@H](O)C2O)cc1F (stereo not given in full),-2.63%,
CCOc1ccccc1N=Nc1c(C)[nH]n(-c2nc(-c3ccccc3)cs2)c1=O,-6.16%,
CCCCC[C@H](O)C=C[C@H]1[C@H](O)CC(=O)[C@H]1CCCCCCC(=O)O,-7.37%,
CN(C)CCOc1ccc(C(=C(CCCl)c2ccccc2)c2ccccc2)cc1,-0.047%,
CN[C@@H]1[C@@H](O)[C@@H](O[C@@H]2[C@@H](O)[C@H](O[C@H]3O[C@H](CN)[C@@H](O)[C@H](O)[C@@H]3O)[C@@H](N)C[C@@H]2NC(=O)[C@@H](O)CN)OC[C@]1(C)O,10.9%,
CC[C@H](NC(=O)[C@H](C)NC)C(=O)N1C[C@@H](O)C[C@H]1Cc1c(-c2[nH]c3cc(F)ccc3c2C[C@H]2C[C@H](O)CN2C(=O)[C@H](CC)NC(=O)[C@H](C)NC)[nH]c2cc(F)ccc12,,0.217 µM (active)
CC(=O)Nc1cccc(-n2c(=O)n(C3CC3)c(=O)c3c(Nc4ccc(I)cc4F)n(C)c(=O)c(C)c32)c1,-23.3%,
O=[N+]([O-])c1ccc(Nc2ccccc2-c2ccccc2)c2nonc12,-14.7%,
O=c1[nH]nc(OCCCc2ccc(Cl)cc2)c(NCc2cccnc2)c1Br,,21.7 µM (active)
NS(=O)(=O)c1cc(Cl)c(Cl)c(S(N)(=O)=O)c1,12.6%,
CN(C)c1nc(Cc2ccc(NC(=O)c3ccc(C(F)(F)F)cc3)cc2)nc(N(C)C)c1CC(=O)O,22.6%,
COc1cc([C@H]2Oc3cc([C@H]4Oc5cc(O)cc(O)c5C(=O)[C@H]4O)ccc3O[C@H]2CO)ccc1O,-18.6%,
NCC1CCC(C(=O)O)CC1 (stereo not given),5.58%,
COc1cc2nccc(Oc3ccc(NC(=O)Nc4cc(C)on4)c(Cl)c3)c2cc1OC,,24.3 µM (active)
CNc1nc(Nc2ccc(C(=O)N3CCOCC3)cc2OC)ncc1Cl,14.9%,
NC[C@H]1O[C@H](O[C@@H]2[C@@H](O)[C@@H](O[C@H]3O[C@H](CO)[C@@H](O)[C@H](N)[C@@H]3O)[C@H](N)C[C@@H]2N)[C@H](O)[C@@H](O)[C@H]1O,1.56%,
Cn1c(=O)c(Oc2ccc(F)cc2F)cc2cnc(NC3CCOCC3)nc21,-13.7%,
CC(C)C[C@H](NC(=O)c1cc2ccccc2s1)C(=O)N1CCN(C(=O)[C@H](CO)NS(=O)(=O)c2ccc(Cl)cc2Cl)CC1,,15.3 µM (active)

# From PubChem BioAssay (NCATS)
